About 3,100 (55%) of roughly 5,600 compounds were called active. Not shown: some 3% with an inconclusive outcome. The set was probably picked from earlier hits. Only a sample is shown. Unmarked numbers belong to inactive results.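 The calls were made as follows: active = mean loss of cell viability signal at or above a set limit, and enough replicates individually reaching it; inconclusive = meets only the mean limit or only the replicate share; inactive = meets neither condition.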
Assay: NIH/3T3 fibroblast cytotoxicity, confirmation, cytotoxicity control, cell-based, cherry-pick, single point, set 2 (AID 651744);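 also: 0% = median of neutral control wells and 100% = median of positive control wells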
Conditions: NIH/3T3 viability, CellTiter-Glo ATP luminescence, 90 h; at 24.9 µM; active compounds read high

SMILES | inhibition
O=C(Cc1ccccn1)N1CCCCN2[C@@H](CO)[C@@H](c3ccc(C#Cc4ccccc4)cc3)[C@@H]2C1 | 103% (active)
COc1ccc(-c2ccc([C@H]3[C@H](CO)N4CCCCN(C(=O)Cc5ccncc5)C[C@@H]34)cc2)cc1 | 18.4%
O=C(Cc1cccnc1)N1CCCCN2[C@@H](CO)[C@H](c3ccc(C#CC4CCCC4)cc3)[C@@H]2C1 | 105% (active)
COc1ccc(C#Cc2ccc([C@H]3[C@H](CO)N4CCCCN(C(=O)Cc5ccccc5)C[C@@H]34)cc2)cc1 | 106% (active)
C/C=C/c1ccc([C@H]2[C@H](CO)N3CCCCN(C(=O)Cc4ccncc4)C[C@@H]23)cc1 | 3.85%

Reference: PubChem BioAssay AID651744 (Broad Institute, 2012)
